Data from ChEMBL document CHEMBL4513216, “Probing the Open Global Health Chemical Diversity Library for Multistage-Active Starting Points for Next-Generation Antimalarials” (ACS Infect Dis, 2020).
Hit rate of the full screen: of about 68,000 compounds, about 2,700 (4%) showed an effect of 50% or more. Shown is part of a subset that was picked to be rich in strong results.

Each molecule was assayed on Plasmodium berghei (assay: Screen against P. berghei liver stage (PbLuc), transformed with Luciferase, at 2uM). Settings: tested at 2 uM.
Format: functional, HepG2
For `Cc1ccccc1OCC(=O)N1CCN(C2CCOC2=O)CC1` (stereo unspecified), the INHIBITION was -42.29%.
`COCC(O)CN1CCC(NC(=O)c2cscc2C)CC1` (stereo unspecified) was tested, and the INHIBITION was 50.93%.
In the case of `COc1ccc(CC(=O)N2CCCC(n3nc(C)cc3C)C2)cc1F` (stereo unspecified), the INHIBITION is reported as 6.3%.
For `CN(C)Cc1cn(-c2ccccc2C(=O)NCC2CCCCN2C)cn1` (stereo unspecified), the INHIBITION was 87.38%.
With `O=C(NCC1CCC(c2nnc(-c3cccnc3)o2)CC1)C1CC1` (stereo unspecified) the INHIBITION was 43.77%.
For `Cc1noc(C2CCCN(C(=O)c3ccc(Br)o3)C2)n1` (stereo unspecified), the INHIBITION was 3.9%.
Molecule `COc1c(CNCC(O)c2ccccc2F)c(C(C)C)nn1C` (stereo unspecified) has an INHIBITION of -72.31%.
`O=C([C@@H]1Cc2[nH]cnc2CN1C(=O)NC1CCCCC1)N1CCCC1` showed an INHIBITION of 17.77%.
Work on `NC(=O)NC(=O)CCSc1ccccc1Cl` yielded an INHIBITION of 12.14%.
In the case of `O=C(c1cscn1)N1CCC2(CN(Cc3ccoc3)C2)C1`, the INHIBITION is reported as 46.87%.
Molecule `COc1cccn(CC(=O)N2CCCC3(CCCCC3)C2)c1=O` has an INHIBITION of 26.14%.
In the case of `COCCNC(=O)Cn1c(-c2ccco2)cc2cccnc21`, the INHIBITION is reported as 37.87%.
`c1ccc(CN2CCc3ncnc(C4CC4)c3CC2)cc1` was tested, and the INHIBITION was 14.13%.
Work on `O=C1CC2(CCN(Cc3ccco3)C2)CN1c1ccc2c(c1)OCO2` (stereo unspecified) yielded an INHIBITION of 14.06%.
In the case of `CN(C1CCN(c2ccccn2)CC1)S(=O)(=O)c1cccc(F)c1`, the INHIBITION is reported as 15.38%.
For `c1coc(CN2CCC(c3ccc4c(c3)OCO4)CC2)c1`, the INHIBITION was -8.85%.
`CNC(=O)C(C)(C)NC(=O)c1cc(COc2ccccc2OC)[nH]n1` gave an INHIBITION of -25.61%.
`c1cnn(CC2CN(Cc3ccc(-n4ccnc4)cc3)CCO2)c1` (stereo unspecified) showed an INHIBITION of 53.03%.
For `Cc1ccccc1-c1cncc(C2CCN(Cc3cnn(C)c3)CC2)n1`, the INHIBITION was 18.22%.
Work on `O=C(c1ccncc1)N1CCCn2c(CN3CCCC3)nnc2C1` yielded an INHIBITION of 23.14%.
In the case of `CC(Cn1ccnc1)NC(=O)N(C)Cc1ccsc1` (stereo unspecified), the INHIBITION is reported as 26.85%.
`c1ccc(-c2nc(CN3CCCC3Cn3cncn3)no2)cc1` (stereo unspecified) gave an INHIBITION of -5.3%.
`Cc1cc(C)c(CNC(=O)N(C)Cc2cccc(F)c2)c(=O)[nH]1` was tested, and the INHIBITION was -9.17%.
For `CCc1nc(C)c(-c2nccn2CC2CCN(C3CCCC3)CC2)[nH]1`, the INHIBITION was 56.81%.
`CC(CCNC(=O)NCCc1ccc(S(N)(=O)=O)cc1)c1ccccc1` (stereo unspecified) gave an INHIBITION of 23.76%.
`Cc1ccc2c(c1)Oc1ncccc1C(=O)N2` was tested, and the INHIBITION was 9.43%.
For `CC(C)N1CC[C@H]2[C@H](C[C@@H](Cn3cccn3)N2c2nccs2)C1`, the INHIBITION was 34.42%.
`CC(C)=CCN1CC2(CCN(Cc3ncc[nH]3)CC2)CC1=O` was tested, and the INHIBITION was 20.34%.
`O=C(Cc1ccc2c(c1)OCCO2)N1CCCC(n2cccn2)C1` (stereo unspecified) showed an INHIBITION of 56.12%.
With `CC(c1ccc(S(C)(=O)=O)cc1)N(C)C(=O)c1ccccc1I` (stereo unspecified) the INHIBITION was 6.85%.
`c1cnc(-c2noc(C3CN(Cc4ccc5c(c4)CCO5)C3)n2)nc1` showed an INHIBITION of -17.26%.
Molecule `COc1cc(N2C[C@@H]3COC[C@]3(COCc3ccccn3)C2)ncn1` has an INHIBITION of -14.27%.
With `CC(=O)N(C)CC(=O)Nc1ccc(C)cc1OCc1ccccc1` the INHIBITION was 50.03%.
In the case of `COCCC1(CNC(=O)NCC2CCCS2)CCCC1` (stereo unspecified), the INHIBITION is reported as 55.39%.
`CC(=O)N(Cc1ncc(C)o1)C1CCN(CCc2ccncc2)C1` (stereo unspecified) gave an INHIBITION of -23.45%.
For `O=S(=O)(NCCCn1cncn1)c1ccc2c(c1)OCCCO2`, the INHIBITION was -56.09%.
`CNC(=O)c1cc2c(nc1N(C)C)CCN(c1ncccn1)CC2` showed an INHIBITION of -31.3%.
Work on `Cc1nnc(-c2cccc(C#N)c2)n1C1CCCN(C(C)C)C1=O` (stereo unspecified) yielded an INHIBITION of -12.01%.
`c1ncn(CC2CCCN(Cc3noc(C4CC4)n3)C2)n1` (stereo unspecified) was tested, and the INHIBITION was 29.54%.
With `Cn1ncc2c1CCCC2NCc1ccc(Cl)s1` (stereo unspecified) the INHIBITION was -21.31%.
In the case of `CCN(CC)CCCNC(=O)c1nn(CC)cc1Cl`, the INHIBITION is reported as 24.34%.
`O=C(Nc1cnccn1)[C@@H]1C[C@H]2OCC[C@H]2N(Cc2ccsc2)C1` showed an INHIBITION of 59.52%.
Molecule `COc1ccc(C(=O)N2CCC(Nc3cccnn3)CC2)c(OC)c1` has an INHIBITION of -51.92%.
With `CSc1ccsc1C(=O)NC(C)c1ccc2c(c1)CCC(=O)N2` (stereo unspecified) the INHIBITION was 0.48%.
For `CCCOc1ccc(CC2=NC(C)(CO)CO2)cc1` (stereo unspecified), the INHIBITION was -27.61%.
`COCC(=O)N1C[C@H]2CNC[C@@]2(C(=O)NCc2c(C)noc2C)C1` was tested, and the INHIBITION was 1.8%.
Molecule `CCN(Cc1cccc2c1OCO2)C(=O)NCc1ccccn1` has an INHIBITION of -5.39%.
`CNS(=O)(=O)Cc1ccc(CNC(=O)c2cccc(C)n2)cc1` was tested, and the INHIBITION was 65.77%.
`CCN1CC2(CC1=O)CN(C(C)=O)CCN(C(=O)NC)C2` (stereo unspecified) showed an INHIBITION of -17.59%.
With `CSCCC(NC(N)=O)C(=O)NCc1ccc(-n2cccn2)cc1` (stereo unspecified) the INHIBITION was 50.42%.
For `CC1CCN(CC(O)CNc2ccc(Cl)cn2)CC1` (stereo unspecified), the INHIBITION was 58.9%.
`N#Cc1ccc(CN2CCCN(C(=O)CCn3cncn3)CC2)cc1` gave an INHIBITION of 12.43%.
`COc1ccc(NC(=O)C2CCCO2)cc1OCc1cccnc1` (stereo unspecified) was tested, and the INHIBITION was 61%.
In the case of `CNC(=O)COc1cccc(CNCc2c(C)noc2C)c1`, the INHIBITION is reported as -16.18%.
`O=C(c1ccco1)N1CCCC1C1CCN(Cc2ccccc2)CC1` (stereo unspecified) gave an INHIBITION of 3%.
Work on `Cc1cccc(CN2CCC3(CCCN(C(=O)CN(C)C)C3)C2=O)n1` (stereo unspecified) yielded an INHIBITION of 28.95%.
`Cc1noc2nc(C3CCCN(Cc4ccncc4)C3)cc(C(F)F)c12` (stereo unspecified) was tested, and the INHIBITION was 63.66%.
For `COC(=O)c1ccc2ccn(CC3COCCO3)c(=O)c2c1` (stereo unspecified), the INHIBITION was 21%.
`CN(C)c1ccc(C(=O)NCc2cccnc2-n2cncn2)cc1F` showed an INHIBITION of 20.19%.
For `Cc1cc(C(=O)N2CCCC2c2nc(O)cc(C(C)C)n2)on1` (stereo unspecified), the INHIBITION was 12.21%.
`CN(Cc1cccnc1)C[C@@H]1OC[C@H]2CN(C(=O)C3CC3)CC[C@H]21` was tested, and the INHIBITION was 20.21%.
`Fc1cnc(N2CCOC3(CCN(Cc4ccsc4)CC3)C2)nc1` showed an INHIBITION of -35.12%.
With `CCCn1nc2c(cc1=O)CN(Cc1cc(C)on1)CC2` the INHIBITION was -1.79%.
Work on `c1cnc(-c2nc(CN3CCn4c(nnc4C4CC4)C3)cs2)nc1` yielded an INHIBITION of 63.64%.
With `CC1(C)CC(=O)N(CC(=O)Nc2ccon2)c2ccccc21` the INHIBITION was 40.97%.
Work on `CNC(=O)c1cccnc1NCc1ccc(-n2cccn2)cc1` yielded an INHIBITION of -6.98%.
Work on `Cn1cc(CN2CCOC(c3cccc(-c4cncnc4)n3)C2)cn1` (stereo unspecified) yielded an INHIBITION of 0.12%.
`CCn1cnnc1C1CCN(C(=O)c2cccc(-n3cccc3)c2)CC1` gave an INHIBITION of -6.48%.
With `CC(Cc1ccccc1F)C(=O)Nc1ccc(OCCC(N)=O)cc1` (stereo unspecified) the INHIBITION was -11.88%.
In the case of `Cc1cccc(CN2CCN(c3nc(CO)cs3)CC2)c1`, the INHIBITION is reported as 86.36%.
Molecule `c1ccc(Cn2cc3c(n2)C(COCC2CC2)OCC3)nc1` (stereo unspecified) has an INHIBITION of 7.73%.
